The full list was thinned out, with hits kept by preference.
ERK EGF block = EGF-driven ERK pathway inhibition | HEK293-V1b, EGF-stimulated phospho-ERK AlphaScreen | Potency, µM (series often up to 11.5 µM), inactives show at the highest dose activity change, negative = inhibition, hits mostly inhibitors | 130,000 compounds, 0.41% hits;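 further: potency means the concentration at half of the fitted maximal effect; plate controls were stimulated vehicle wells for no effect and unstimulated vehicle basal for full effect; nearly all actives have a fitted effect of over 55% in size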
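After overnight plating in 1% FBS, HEK293-V1b cells received test compound for half an hour, then a 5 min pulse of EGF (25 nM); ERK phosphorylation in lysates was read by bead-based AlphaScreen.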
NPSR antag = antagonists of human neuropeptide S receptor cAMP signaling; Q6W5P4; 220,000 compounds, 1% hits; AID 1461; Potency, µM (series often up to 38.3 µM), inactives show top-dose activity change, negative = inhibition, most hits filed as inhibitors; CHO-NPSR cells, cAMP TR-FRET, antagonist mode; further: potency means the concentration at half of the fitted maximal effect; on the % scale 0 is the no-effect control and ±100 the full control effect; nearly all actives have a fitted effect of over 50% in size
Target sequence (Q6W5P4 whole entry, looked up): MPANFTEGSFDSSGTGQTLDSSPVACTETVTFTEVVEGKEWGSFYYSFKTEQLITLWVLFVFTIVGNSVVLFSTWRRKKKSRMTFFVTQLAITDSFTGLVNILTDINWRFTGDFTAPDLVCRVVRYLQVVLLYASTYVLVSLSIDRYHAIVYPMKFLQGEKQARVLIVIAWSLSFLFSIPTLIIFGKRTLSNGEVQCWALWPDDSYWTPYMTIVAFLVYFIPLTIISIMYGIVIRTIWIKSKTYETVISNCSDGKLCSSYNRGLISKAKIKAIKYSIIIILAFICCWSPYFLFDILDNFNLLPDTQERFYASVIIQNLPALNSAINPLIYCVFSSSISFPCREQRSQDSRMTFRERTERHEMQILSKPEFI
pERK EGF inh = confirmation of ERK pathway inhibitors under EGF stimulation. shares compounds with ERK EGF block. HEK293 EGF-stimulated ERK phosphorylation, AlphaScreen. Potency, µM (doses to about 57.5 µM), inactives show top-dose activity change, negative = inhibition, actives largely listed as inhibitors. 60 compounds, 60% hits. AID 1725
cRaf kinase inh = ERK pathway inhibitors follow-up: human c-Raf kinase inhibition; shares compounds with ERK EGF block; activity change, negative = inhibition, % at 76.9 µM; c-Raf kinase inhibition, homogeneous biochemical assay; 70 tested, under 10 active
MEK inh = ERK pathway inhibitors follow-up: human MEK1 kinase inhibition; shares compounds with ERK EGF block; Potency, µM (titrated, usually from 76.9 µM), inactives show top-dose activity change, negative = inhibition, usual class: inhibitors; 70 tested, under 10 active; homogeneous MEK kinase activity assay, ERK pathway
Numbers without * were called inactive; · = no result given; [ ] = dose if it differs, or a comment. The call rests on the fitted dose curve; in most records, active means well fitted curve in the direction sought with a large enough effect; inconclusive means small, poorly fitted or top-dose-only effect, or another doubt; inactive means no such curve, though single readings can be large; an effect the other way counts as inactive or inconclusive.

SMILES	ERK EGF block	NPSR antag	pERK EGF inh	cRaf kinase inh	MEK inh
COC(=O)[C@H]1C[C@@H]2CC[C@@H](O)C[C@@H]2N1Cc1c(F)cccc1Cl	-10%	·	·	·	·
CC1(C)C[C@](C)(C(=O)c2ccccc2)C=C1c1ccccc1	2%	·	·	·	·
COc1ccc(N=C2C(=Nc3ccc(OC)cc3)N(c3ccc(OC)cc3)C(=S)N2C)cc1	·	-15%[46.1 µM]	7.9µM*	6	-13%
CCCCC/C=C\C/C=C\C/C=C\CCCCCCC(=O)NCCc1ccc(O)c(O)c1	-5%	·	·	·	·
COc1ccc(N=C2C(=Nc3ccc(OC)cc3)N(c3ccc(OC)cc3)C(=S)N2c2ccccc2)cc1	·	-3%[46.1 µM]	8.9µM*	-6	-10%

Compound activity: PubChem, National Center for Advancing Translational Sciences (NCATS)
